According to paper PMC4336329 (PLoS ONE, 2015):
About 2,200 (0.71%) of roughly 310,000 compounds showed an effect of 50% or more. Effects have a minus sign here. The sample as a whole holds a higher share of strong results than the screen did.

Molecular target: human ether-à-go-go-related gene (hERG) potassium channel (human, UniProt Q12809)
Test: primary screen, population patch clamp on CHO cells stably expressing hERG; higher = less effect of the substance

human ether-à-go-go-related gene (hERG) potassium channel, sequence (Q12809 whole entry, looked up): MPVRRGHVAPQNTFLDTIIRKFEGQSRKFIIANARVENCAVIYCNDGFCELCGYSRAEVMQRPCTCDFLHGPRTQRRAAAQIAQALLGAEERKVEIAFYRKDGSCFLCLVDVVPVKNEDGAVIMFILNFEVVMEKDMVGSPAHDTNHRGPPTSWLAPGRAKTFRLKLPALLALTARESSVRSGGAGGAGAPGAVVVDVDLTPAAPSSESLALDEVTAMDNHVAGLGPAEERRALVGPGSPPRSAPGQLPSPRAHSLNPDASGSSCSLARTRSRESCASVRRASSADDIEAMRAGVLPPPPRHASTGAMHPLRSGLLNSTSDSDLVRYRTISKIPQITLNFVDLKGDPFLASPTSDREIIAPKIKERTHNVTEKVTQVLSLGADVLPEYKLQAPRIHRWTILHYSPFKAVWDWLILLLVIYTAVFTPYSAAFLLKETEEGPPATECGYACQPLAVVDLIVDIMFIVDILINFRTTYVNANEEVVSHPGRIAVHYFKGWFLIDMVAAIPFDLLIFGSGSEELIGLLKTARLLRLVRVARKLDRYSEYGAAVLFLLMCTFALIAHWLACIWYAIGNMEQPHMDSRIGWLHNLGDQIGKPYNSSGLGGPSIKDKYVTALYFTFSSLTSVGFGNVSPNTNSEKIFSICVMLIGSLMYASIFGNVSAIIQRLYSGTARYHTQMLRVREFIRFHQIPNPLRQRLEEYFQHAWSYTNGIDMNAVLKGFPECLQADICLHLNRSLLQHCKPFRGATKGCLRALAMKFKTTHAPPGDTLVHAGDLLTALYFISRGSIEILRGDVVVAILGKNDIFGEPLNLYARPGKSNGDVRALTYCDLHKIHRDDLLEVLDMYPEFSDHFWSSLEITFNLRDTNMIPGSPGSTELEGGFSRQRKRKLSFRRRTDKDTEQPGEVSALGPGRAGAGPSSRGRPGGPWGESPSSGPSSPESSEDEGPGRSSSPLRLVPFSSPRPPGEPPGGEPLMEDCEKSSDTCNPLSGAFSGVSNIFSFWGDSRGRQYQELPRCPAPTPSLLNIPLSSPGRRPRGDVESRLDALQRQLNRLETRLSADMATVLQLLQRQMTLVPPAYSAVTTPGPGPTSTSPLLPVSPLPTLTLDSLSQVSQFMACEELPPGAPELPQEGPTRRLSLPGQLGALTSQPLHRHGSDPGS

Q: Which “hERG current change (%, negative = inhibition) at 1uM” value does the source give for `NC(=O)NCCCC(NC(=O)c1ccc(C#CC2(O)CCCCC2)cc1)C(=O)O` (centres unmarked) here?
A: 8.16%

Q: `COCCN(C(=O)CSc1nc2ccccc2c(=O)n1CCOC)c1c(N)n(Cc2ccccc2)c(=O)[nH]c1=O` was tested. Which “hERG current change (%, negative = inhibition) at 1uM” value did it give?
A: 12.6%

Q: `O=c1cc(CS(=O)(=O)c2ccccc2)nc(-c2ccncc2)[nH]1` was tested. Which “hERG current change (%, negative = inhibition) at 1uM” value did it give?
A: 11.3%

Q: `CCOC(=O)c1c(NC(=O)c2ccc(N3C(=O)[C@@H]4[C@H](C3=O)[C@H]3C=C[C@@H]4C3)cc2)sc2c1CCCC2` was tested. Which “hERG current change (%, negative = inhibition) at 1uM” value did it give?
A: 4.8%

Q: `CSc1oc(-c2cccs2)nc1S(=O)(=O)c1ccccc1` was tested. Which “hERG current change (%, negative = inhibition) at 1uM” value did it give?
A: 4.25%

Q: How did the “hERG current change (%, negative = inhibition) at 1uM” value turn out when `O=C(O)C(=O)O.O=C(c1ccccc1)c1ccc(OCCCN2CCCC2)cc1` was run?
A: -29.9%

Q: For `CCOC(=O)C1(CCOc2ccccc2)CCN(Cc2cccn2-c2ncccn2)CC1`, which “hERG current change (%, negative = inhibition) at 1uM” value is on record?
A: -81.6%

Q: For `CCCN1CCN(c2ccc([N+](=O)[O-])cc2C#N)CC1`, which “hERG current change (%, negative = inhibition) at 1uM” value is on record?
A: -57.8%

Q: Which “hERG current change (%, negative = inhibition) at 1uM” value does the source give for `O=C(Nc1c(F)c(F)c(F)c(F)c1F)C1CCCCC1` here?
A: 5.93%

Q: With `C/C(=N\O)C(C)(C)Nc1ccc(Cl)cc1` as the molecule, how does the “hERG current change (%, negative = inhibition) at 1uM” value read?
A: 10.9%

Q: For `Cc1cccn2c(=O)c3cc(C(=O)NCCN4CCOCC4)n(C)c3nc12`, which “hERG current change (%, negative = inhibition) at 1uM” value is on record?
A: 9.82%

Q: With `COc1ccc(-n2c(C)c3c(OC)cccc(=O)c3c2C)cc1` as the molecule, how does the “hERG current change (%, negative = inhibition) at 1uM” value read?
A: 0.316%

Q: For `CCN(CC)CCCNC(=O)c1cn(CC)c2ccc(S(=O)(=O)N3CCc4ccccc4C3)cc2c1=O`, which “hERG current change (%, negative = inhibition) at 1uM” value is on record?
A: 1.94%

Q: For `COc1ccc(-n2cnnc2SCC(=O)N2CCN(S(=O)(=O)c3ccccc3)CC2)cc1`, which “hERG current change (%, negative = inhibition) at 1uM” value is on record?
A: 1.1%

Q: With `COc1ccc(CN2CCN(Cc3ccc(C(F)(F)F)cc3)CC2)c(OC)c1.O=C(O)C(=O)O` as the molecule, how does the “hERG current change (%, negative = inhibition) at 1uM” value read?
A: -66.6%

Q: For `O=C(CCN1CCN(c2ccccc2)CC1)Nc1ccc(Cl)cc1`, which “hERG current change (%, negative = inhibition) at 1uM” value is on record?
A: 9.14%

Q: `COc1ccc(N(C(=O)c2ccc(F)cc2)C2=CC3CCC(C2)N3C)cc1.Cl` (centres unmarked) was tested. Which “hERG current change (%, negative = inhibition) at 1uM” value did it give?
A: -50.3%

Q: How did the “hERG current change (%, negative = inhibition) at 1uM” value turn out when `CCOC(=O)N1CCC(NC(=O)c2cc(-c3ccc(F)cc3)[nH]c2C)CC1` was run?
A: 11.6%

Q: Which “hERG current change (%, negative = inhibition) at 1uM” value does the source give for `COC(=O)C1C(O)CCC2CN3CCc4c([nH]c5ccccc45)C3CC21` (centres unmarked) here?
A: 1.1%

Q: Which “hERG current change (%, negative = inhibition) at 1uM” value does the source give for `Cc1cc(C)cc(Nc2nc3c(S(=O)(=O)c4ccccc4)nnn3c3ccccc23)c1` here?
A: 11.3%

Q: `CCn1c(SCC(=O)NC2CCS(=O)(=O)C2)nnc1-c1ccccc1` (centres unmarked) was tested. Which “hERG current change (%, negative = inhibition) at 1uM” value did it give?
A: 6.72%

Q: How did the “hERG current change (%, negative = inhibition) at 1uM” value turn out when `Cc1ccccc1CSc1ccc2nnc(-c3ccccn3)n2n1` was run?
A: -50.9%

Q: Which “hERG current change (%, negative = inhibition) at 1uM” value does the source give for `Cn1cnnc1SCC(=O)Nc1sc2c(c1C(N)=O)CCC2` here?
A: 13.3%

Q: How did the “hERG current change (%, negative = inhibition) at 1uM” value turn out when `Fc1cccc(CCN2C(=S)NC[C@@H]2CC2CCCCC2)c1` was run?
A: 8.53%

Q: With `CCCC(C(=O)OCC)P(=O)(c1ccccc1)c1ccccc1` (centres unmarked) as the molecule, how does the “hERG current change (%, negative = inhibition) at 1uM” value read?
A: -0.896%

Q: With `COc1cccc(N2CCN(C(=O)CC(NC(=O)c3ccccc3)c3ccccc3)CC2)c1` (centres unmarked) as the molecule, how does the “hERG current change (%, negative = inhibition) at 1uM” value read?
A: -27%

Q: Which “hERG current change (%, negative = inhibition) at 1uM” value does the source give for `CCOC(=O)C1(CCOc2ccccc2)CCN(Cc2ccc(OC)c(O)c2)CC1` here?
A: -88.3%

Q: How did the “hERG current change (%, negative = inhibition) at 1uM” value turn out when `CCCCCN=Cc1c(C)[nH]n(-c2nc3ccccc3s2)c1=O` was run?
A: -16.9%

Q: How did the “hERG current change (%, negative = inhibition) at 1uM” value turn out when `COc1ccc(C(=O)N2CCN(CCCc3ccccc3)CC2)cc1OC.O=C(O)C(=O)O` was run?
A: -61.8%

Q: How did the “hERG current change (%, negative = inhibition) at 1uM” value turn out when `Cc1ccc(NC(=O)C2C(c3ccccc3)C2(Cl)Cl)c(C)c1` (centres unmarked) was run?
A: 2.95%

Q: How did the “hERG current change (%, negative = inhibition) at 1uM” value turn out when `COc1ccc(OCCCN2CCCC(C)C2)cc1` (centres unmarked) was run?
A: -2.33%

Q: Which “hERG current change (%, negative = inhibition) at 1uM” value does the source give for `CN(C)c1ccc(C(=O)Nc2ccc(O)c3c(=O)cc(-c4ccccc4Cl)oc23)cc1` here?
A: 2.71%

Q: With `CCCN1CCC(=O)N([C@H](CO)c2ccccc2)CC1` as the molecule, how does the “hERG current change (%, negative = inhibition) at 1uM” value read?
A: 9.74%

Q: How did the “hERG current change (%, negative = inhibition) at 1uM” value turn out when `CN(C)c1ccc(CN(C(=O)/C=C/c2ccco2)C2CCS(=O)(=O)C2)cc1` (centres unmarked) was run?
A: 11.7%

Q: How did the “hERG current change (%, negative = inhibition) at 1uM” value turn out when `O=C(CC(C(=O)O)c1c[nH]c2ccccc12)c1ccccc1` (centres unmarked) was run?
A: 9.56%

Q: `NC(=O)CCCn1c(C(=O)c2ccc(Cl)cc2)c2ccc([N+](=O)[O-])cc2[n+]1[O-]` was tested. Which “hERG current change (%, negative = inhibition) at 1uM” value did it give?
A: -58.2%

Q: How did the “hERG current change (%, negative = inhibition) at 1uM” value turn out when `COc1ccc(N(CC(=O)NCc2ccc(Cl)cc2)S(=O)(=O)c2c(C)n[nH]c2C)cc1` was run?
A: 1.42%

Q: How did the “hERG current change (%, negative = inhibition) at 1uM” value turn out when `Cc1ccc2c(c1)CCCN2C(=O)c1ccncc1` was run?
A: 8.11%

Q: With `CN(C)CCCOC(=O)c1ccc(Cl)cc1Cl.Cl` as the molecule, how does the “hERG current change (%, negative = inhibition) at 1uM” value read?
A: -7.49%

Q: Which “hERG current change (%, negative = inhibition) at 1uM” value does the source give for `O=C1C=C(O)C(n2cncn2)C(c2ccc(F)cc2)C1` (centres unmarked) here?
A: -9.66%

Q: Which “hERG current change (%, negative = inhibition) at 1uM” value does the source give for `CCOC(=O)c1c(-c2ccc(C)cc2C)csc1NC(=O)CSc1nnnn1C` here?
A: -3.8%

Q: `COc1ccc(N2CC(C(=O)N3CCC4(CC3)CC(=O)c3ccccc3O4)CC2=O)cc1` (centres unmarked) was tested. Which “hERG current change (%, negative = inhibition) at 1uM” value did it give?
A: -34.8%

Q: How did the “hERG current change (%, negative = inhibition) at 1uM” value turn out when `Cc1cc(C)n(CC(=O)c2ccc(Br)cc2)c(=O)c1C#N` was run?
A: -2.8%

Q: For `FC(F)(F)c1ccccc1NC(=S)N1CCN(c2ncccn2)CC1`, which “hERG current change (%, negative = inhibition) at 1uM” value is on record?
A: 11.5%

Q: Which “hERG current change (%, negative = inhibition) at 1uM” value does the source give for `Cn1c(=O)c2c(nc(NC3CCCCC3)n2CC(=O)C23CC4CC(CC(C4)C2)C3)n(C)c1=O` here?
A: 15.4%

Q: Which “hERG current change (%, negative = inhibition) at 1uM” value does the source give for `CCCCc1ccc(-c2nc(NC(=O)C3C4CCC(O4)C3C(=O)O)sc2C)cc1` (centres unmarked) here?
A: 11.9%

Q: For `NS(=O)(=O)c1ccc(CCNC(=O)CNC(=O)c2ccccc2F)cc1`, which “hERG current change (%, negative = inhibition) at 1uM” value is on record?
A: 11.3%

Q: `CCC(C)n1c(=N)c(C#N)cc2c(=O)n3cc(C)ccc3nc21` (centres unmarked) was tested. Which “hERG current change (%, negative = inhibition) at 1uM” value did it give?
A: -22%

Q: With `COCCn1nnnc1C(c1ccccn1)N1CCN(c2cc(C)ccc2C)CC1.Cl` (centres unmarked) as the molecule, how does the “hERG current change (%, negative = inhibition) at 1uM” value read?
A: 9.25%

Q: Which “hERG current change (%, negative = inhibition) at 1uM” value does the source give for `CCOc1cc(CN2CCCC(CNC(=O)c3ccc(F)cc3)C2)ccc1OC` (centres unmarked) here?
A: -17%

Q: With `COc1cc(Cl)c(CN2CCC(CO)(CCOc3ccccc3)CC2)cc1OC` as the molecule, how does the “hERG current change (%, negative = inhibition) at 1uM” value read?
A: -85.1%

Q: Which “hERG current change (%, negative = inhibition) at 1uM” value does the source give for `O=C(C[n+]1ccc(C(=O)N/N=C/c2ccc(Cl)cc2Cl)cc1)c1ccccc1.[Br-]` here?
A: -63.3%

Q: Which “hERG current change (%, negative = inhibition) at 1uM” value does the source give for `O=C(CCCN1C(=O)C2CCCCN2C1=O)N1CCN(c2ccc([N+](=O)[O-])cc2)CC1` (centres unmarked) here?
A: -78.5%

Q: With `CN(C)C1=NC[C@H](Cc2ccccc2)N1CCCC1CCCC1` as the molecule, how does the “hERG current change (%, negative = inhibition) at 1uM” value read?
A: -56.8%

Q: For `CCOC(=O)C1(CCOc2ccccc2)CCN(Cc2ccccc2O)CC1`, which “hERG current change (%, negative = inhibition) at 1uM” value is on record?
A: -8.86%

Q: How did the “hERG current change (%, negative = inhibition) at 1uM” value turn out when `CCC(C)(C)c1ccc(OCCCC[n+]2ccccc2)c(C(C)(C)CC)c1.[Br-]` was run?
A: -28.5%

Q: `Cc1ccccc1OCC(O)CN1CCN(CC(O)COc2ccccc2C)C(C)C1.O=C(O)C(=O)O` (centres unmarked) was tested. Which “hERG current change (%, negative = inhibition) at 1uM” value did it give?
A: -29%

Q: With `CC(C)(C)CN1CCNC(=O)C1CC(=O)NCCc1cnn(-c2ccccc2)c1` (centres unmarked) as the molecule, how does the “hERG current change (%, negative = inhibition) at 1uM” value read?
A: 5.53%

Q: With `Cc1ccc(C(=O)Nc2ccccc2SCC2CSc3nc4ccccc4c(=O)n32)cc1` (centres unmarked) as the molecule, how does the “hERG current change (%, negative = inhibition) at 1uM” value read?
A: -39%
